# Several values for one entry are separate records, joined by “and”; a condition that tells them apart may be missing. Equal entries are not always repeated. Results filed as inconclusive are left out. Activity calls are given as the source filed them. Unless noted, cut-off not given; nearly all actives show AC50 up to about 26 µM.
# Assays:
# [1] = growth inhibition, single agents and combos, HTB85, cell-based, BGB or cisplatin IC20 combos, synergistic combos for chromothripsis tumors (AID 1671453; in the data active means inhibition above about 80%;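 further: cells exposed for 96 hours before readout; 0% = vehicle DMSO and 100% = high DMSO killing control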); conditions: HTB85 osteosarcoma cells, drug combinations, stronger effect = higher value
# [2] = growth inhibition, single agents and combos, CRL2098, cell-based, BGB or cisplatin IC20 combos, synergistic combos for chromothripsis tumors (AID 1671454; in the data active means inhibition above about 80%;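 further: cells exposed for 96 h before readout; 0% = vehicle DMSO and 100% = killing by high DMSO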); conditions: CRL2098 osteosarcoma cells, drug combinations, stronger effect = higher value
# [3] = growth inhibition, single agents and combos, HD-MB03, cell-based, BGB or cisplatin IC20 combos, synergistic combos for chromothripsis tumors (AID 1671455; in the data active means inhibition above about 83%;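 further: 0% = vehicle DMSO and 100% = high DMSO as cytotoxic control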); conditions: HD-MB03 medulloblastoma cells, stronger effect = higher value
# [4] = viability loss in pontine glioma line – cell-based, SU-DIPG-XXV, MIPE5.0, CellTiter-Glo, qHTS, dose response (AID 1347065); conditions: CellTiter-Glo ATP luminescence;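 further: cells exposed to compound for 48 hours before ATP readout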
# [5] = JHH-DIPG-1 glioma cell viability, MIPE5.0 library, CellTiter-Glo luminescence, qHTS (AID 1347067); conditions: JHH-DIPG-1 glioma viability, CellTiter-Glo ATP luminescence;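 further: cells exposed to compound for 48 hours before readout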
# [6] = growth inhibition of DIPG cells – cell-based, MIPE5.0 library, qHTS (AID 1347068; cut-off not given, nearly all actives have IC50 up to about 30 µM); conditions: SU-DIPG-XXV viability
# [7] = viability loss with induced miR-34 in A549 – imaging, A549 dox-inducible miR-34, nuclei and caspase counts, primary screen (AID 1347080;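 active means compounds whose cell count with miR-34 switched on is under 0.7 times the count with it off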); conditions: A549 miR-34 inducible, Hoechst nuclei count, 48 h
# [8] = blockers of cellular phospholipid synthesis – cell-based, LOPAC library, screen 4, primary screen (AID 1347384; call rule not given here); conditions: animal cells, phospholipid biosynthesis inhibition screen; at 10 µM
# [9] = MELAS cybrid and Rieske KO viability enhancers – cell-based, MELAS cybrids, Rieske KO mouse fibroblasts, CellTiter-Glo, primary screen (AID 1508586;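 active means mean z-score across replicates of 1.96 or higher in either the MELAS or the Rieske mutant cell line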;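 further: z relative to plate mean and SD of compound and empty wells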); conditions: low glucose
# [10] = target: NAD(+) hydrolase SARM1 (Homo sapiens) (UniProt Q6SZW1); experiment: blocking NAD cleavage by SARM1 SAM-TIR – cell lysate, NAD-Glo luminescence (AID 1508614;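 active means compound whose remaining NAD level is above about 45 nM, limit read from the data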); conditions: SAM-TIR HEK293T lysate NADase, at 1 µM, stronger effect = higher value
# NAD(+) hydrolase SARM1 (Homo sapiens), sequence (Q6SZW1 whole entry, looked up, the tested form may be a part): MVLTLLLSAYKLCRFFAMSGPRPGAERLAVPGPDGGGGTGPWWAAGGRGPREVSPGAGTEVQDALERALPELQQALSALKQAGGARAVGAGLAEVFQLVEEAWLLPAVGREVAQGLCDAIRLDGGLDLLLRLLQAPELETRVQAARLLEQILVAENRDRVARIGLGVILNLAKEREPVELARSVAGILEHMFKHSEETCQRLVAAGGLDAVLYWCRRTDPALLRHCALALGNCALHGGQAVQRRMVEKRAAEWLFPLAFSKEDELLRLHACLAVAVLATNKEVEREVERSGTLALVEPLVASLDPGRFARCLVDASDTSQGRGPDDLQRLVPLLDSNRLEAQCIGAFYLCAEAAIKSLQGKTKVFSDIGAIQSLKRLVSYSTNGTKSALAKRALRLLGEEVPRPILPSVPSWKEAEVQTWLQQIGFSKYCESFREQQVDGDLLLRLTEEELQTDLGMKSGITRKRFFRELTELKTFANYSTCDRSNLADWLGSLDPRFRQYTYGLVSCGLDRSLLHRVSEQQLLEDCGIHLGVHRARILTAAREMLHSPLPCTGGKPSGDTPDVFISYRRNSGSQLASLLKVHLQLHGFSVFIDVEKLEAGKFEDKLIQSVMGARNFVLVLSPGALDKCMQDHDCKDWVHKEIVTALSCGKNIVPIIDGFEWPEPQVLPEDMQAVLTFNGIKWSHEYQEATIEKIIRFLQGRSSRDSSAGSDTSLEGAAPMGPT
# [11] = target: Mitogen-activated protein kinase 7 (Homo sapiens) (UniProt Q13164); experiment: Gal4-ERK5 driven luciferase induction – cell-based, HTS, primary screen (AID 1508626;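 active means luciferase signal above three times the same-plate solvent-only control wells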;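 further: luciferase driven by Gal4-ERK5 fusion binding five Gal4 sites before minimal TATA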); conditions: HeLa Gal4-ERK5 transactivation, 18 h, at 5 µM, stronger effect = higher value
# Mitogen-activated protein kinase 7 (Homo sapiens), sequence (Q13164 whole entry, looked up, the tested form may be a part): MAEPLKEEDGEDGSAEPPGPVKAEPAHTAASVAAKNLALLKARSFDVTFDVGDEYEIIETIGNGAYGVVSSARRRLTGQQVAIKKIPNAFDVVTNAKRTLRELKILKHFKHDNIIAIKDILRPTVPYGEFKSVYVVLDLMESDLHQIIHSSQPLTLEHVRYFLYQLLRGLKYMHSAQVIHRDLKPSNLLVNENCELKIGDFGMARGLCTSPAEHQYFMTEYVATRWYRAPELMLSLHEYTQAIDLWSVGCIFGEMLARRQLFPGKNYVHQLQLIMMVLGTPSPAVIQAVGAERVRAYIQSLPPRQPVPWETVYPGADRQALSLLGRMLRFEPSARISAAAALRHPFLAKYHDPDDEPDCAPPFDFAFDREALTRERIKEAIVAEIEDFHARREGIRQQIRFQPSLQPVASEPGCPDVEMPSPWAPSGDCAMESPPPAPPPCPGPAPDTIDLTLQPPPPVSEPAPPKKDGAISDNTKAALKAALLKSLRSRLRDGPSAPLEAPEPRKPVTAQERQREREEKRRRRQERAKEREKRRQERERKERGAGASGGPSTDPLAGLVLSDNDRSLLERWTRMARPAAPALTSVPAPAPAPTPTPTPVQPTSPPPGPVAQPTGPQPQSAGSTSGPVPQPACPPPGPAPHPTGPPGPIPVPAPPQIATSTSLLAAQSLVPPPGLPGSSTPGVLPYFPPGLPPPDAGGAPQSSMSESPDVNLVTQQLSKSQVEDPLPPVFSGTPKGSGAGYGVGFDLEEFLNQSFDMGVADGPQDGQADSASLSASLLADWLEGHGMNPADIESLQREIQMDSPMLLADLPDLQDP
# [12] = galactose survival enhancers in mitochondrial complex I cybrids – cell-based, galactose medium, ATP luminescence, primary screen (AID 1645843;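 active means z-score of at least 1.8 in each of two replicates, scored against plate mean and spread of sample wells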;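 further: positive z means more ATP and so rescue of galactose-driven cybrid death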); conditions: complex I mutant cybrid cells, 72 h, stronger effect = higher value
# [13] = growth inhibition of DIPG cells – cell-based, MIPE4.0 library, CellTiter-Glo luminescence, qHTS (AID 1347066; cut-off not given, nearly all actives have AC50 up to about 30 µM;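 further: cells exposed to compound for 48 hours before readout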); conditions: SU-DIPG-VI viability, CellTiter-Glo ATP luminescence
# [14] = stronger effect = lower value, cell number ratio, induced over uninduced
# [15] = measured here: relative caspase fold change +Dox/-Dox
# [16] = measured here: total cells with miR-34 induction, stronger effect = lower value
# [17] = measured here: total cells without miR-34 induction
# [18] = MELAS cybrid survival, CellTiter-Glo 48 h, stronger effect = higher value
# [19] = Rieske KO mouse fibroblast survival, CellTiter-Glo 72 h
smiles,measurement,setting,value
CC(N)C12CC3CC(CC(C3)C1)C2 (stereo unspecified),inhibition,[1]; at 0.5 µM,-15.6% (inactive)
same,inhibition,"[1]; measured here: with BGB IC20, at 0.5 µM",-39.8%
same,inhibition,"[1]; measured here: with BGB IC20, at 5 µM",-20.6%
same,inhibition,"[1]; measured here: with cisplatin IC20, at 0.5 µM",-6.13%
same,inhibition,"[1]; measured here: with cisplatin IC20, at 5 µM",-66.2%
same,inhibition,"[1]; single agent, at 5 µM",-17.9%
same,inhibition,[2]; at 0.5 µM,-53.4% (inactive)
same,inhibition,"[2]; measured here: combination with BGB at IC20, at 0.5 µM",-8.22%
same,inhibition,"[2]; measured here: combination with cisplatin at IC20, at 0.5 µM",-77.6%
same,inhibition,[3]; at 0.5 µM,-18.7% (inactive)
same,inhibition,"[3]; measured here: combo with BGB at IC20, at 0.5 µM",-21.4%
same,inhibition,"[3]; measured here: combo with cisplatin at IC20, at 0.5 µM",-22.1%
Cc1cn[nH]c1,outcome,[4],inactive
same,outcome,[5],inactive
same,outcome,[6],inactive
same,fold change,[7]; [14],0.994 (inactive) and 0.902 (inactive)
same,fold change,[7]; [15],0.844 and 2.49
same,cell count,[7]; [16],10200 and 12000
same,cell count,[7]; [17],10200 and 13300
same,outcome,[8],inactive
same,z-score,[9]; [18],0.667 (inactive)
same,z-score,[9]; [19],0.0381
same,remaining NAD,[10],10 nM (inactive)
same,luciferase signal,[11],44 AU (inactive)
same,z-score,[12],0.65 (inactive)
COc1ccc2cc3[n+](cc2c1OC)CCc1cc2c(cc1-3)OCO2,AC50,[4],18.6 µM (active)
same,AC50,[13],23.5 µM (active)
same,AC50,[5],18.6 µM (active)
same,fold change,[7]; [14],0.92 (inactive) and 0.934 (inactive)
same,fold change,[7]; [15],1.68 and 1.22
same,cell count,[7]; [16],5700 and 4440
same,cell count,[7]; [17],6200 and 4750
same,z-score,[9]; [18],0.0209 (inactive)
same,z-score,[9]; [19],0.259
same,luciferase signal,[11],64 AU (inactive)
COc1ccc2nc(S(=O)Cc3ncc(C)c(OC)c3C)[nH]c2c1 (stereo unspecified),outcome,[4],inactive
same,outcome,[13],inactive
same,outcome,[5],inactive
same,outcome,[6],inactive
same,remaining NAD,[10],10 nM (inactive)
same,luciferase signal,[11],68 AU (inactive)
